Results from paper PMC7862700, “An all-to-all approach to the identification of sequence-specific readers for epigenetic DNA modifications on cytosine”.

How the values were obtained:
Assay in all cases: DAPPL (digital affinity profiling via proximity ligation, sequencing); 10 mM Tris-HCl pH 7.5, 50 mM NaCl, 1 mM DTT, 4% glycerol, room temperature, 30 min; GST-TFs on glutathione beads, 16-mer random dsDNA library, 0.1% formaldehyde crosslink after washing; high values mean tight binding
Conditions in all cases: protein: recombinant; tags: N-terminal GST; dsDNA, one strand shown
ERF = biological target: T1, ERF (Homo sapiens, UniProt P50548 1-548)
T1 sequence: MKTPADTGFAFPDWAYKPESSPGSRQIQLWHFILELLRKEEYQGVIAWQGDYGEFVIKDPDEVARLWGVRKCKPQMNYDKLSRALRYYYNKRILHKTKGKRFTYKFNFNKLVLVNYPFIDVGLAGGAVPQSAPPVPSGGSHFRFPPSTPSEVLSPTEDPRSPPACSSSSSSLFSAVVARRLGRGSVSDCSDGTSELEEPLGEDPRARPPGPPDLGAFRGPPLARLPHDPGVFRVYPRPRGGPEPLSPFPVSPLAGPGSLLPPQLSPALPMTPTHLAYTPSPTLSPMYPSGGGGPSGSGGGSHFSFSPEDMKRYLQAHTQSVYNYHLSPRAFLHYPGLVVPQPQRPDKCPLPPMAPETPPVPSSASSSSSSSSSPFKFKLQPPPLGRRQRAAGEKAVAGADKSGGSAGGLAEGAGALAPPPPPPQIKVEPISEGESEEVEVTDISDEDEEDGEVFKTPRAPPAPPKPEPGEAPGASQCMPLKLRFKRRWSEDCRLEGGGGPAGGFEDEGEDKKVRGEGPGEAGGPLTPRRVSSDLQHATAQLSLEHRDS
Method in brief: (§1)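 A tag-only sample was pooled with DNA-barcoded human transcription factors that had been expressed in yeast as GST fusions and captured on glutathione beads. The pools were incubated for 30 min at room temperature with 200 nmole of a random double-stranded 16-mer DNA library in Tris/NaCl/DTT/glycerol buffer, then washed, crosslinked with 0.1% formaldehyde, proximity-ligated (BsaI/T4 ligase, 1 h, 37 °C), PCR-amplified and sequenced on an Illumina NextSeq500. Binding signal is each hexamer's read frequency for a factor divided by its frequency for the tag-only sample.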

ETV3L = biological target: T2, ETV3L (Homo sapiens, UniProt Q6ZN32 1-361)
T2 sequence: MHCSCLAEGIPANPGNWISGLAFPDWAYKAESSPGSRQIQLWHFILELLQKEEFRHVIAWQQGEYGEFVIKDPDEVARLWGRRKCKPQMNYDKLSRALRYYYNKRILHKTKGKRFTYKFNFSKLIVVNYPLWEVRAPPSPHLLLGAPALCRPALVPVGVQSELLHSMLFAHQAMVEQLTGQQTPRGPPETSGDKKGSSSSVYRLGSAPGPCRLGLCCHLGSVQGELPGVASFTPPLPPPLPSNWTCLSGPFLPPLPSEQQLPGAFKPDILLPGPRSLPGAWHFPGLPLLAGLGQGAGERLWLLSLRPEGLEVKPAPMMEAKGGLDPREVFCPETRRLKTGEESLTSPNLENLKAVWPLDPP
Method in brief: as §1

ETS2 = biological target: T3, ETS2 (Homo sapiens, UniProt P15036 1-469)
T3 sequence: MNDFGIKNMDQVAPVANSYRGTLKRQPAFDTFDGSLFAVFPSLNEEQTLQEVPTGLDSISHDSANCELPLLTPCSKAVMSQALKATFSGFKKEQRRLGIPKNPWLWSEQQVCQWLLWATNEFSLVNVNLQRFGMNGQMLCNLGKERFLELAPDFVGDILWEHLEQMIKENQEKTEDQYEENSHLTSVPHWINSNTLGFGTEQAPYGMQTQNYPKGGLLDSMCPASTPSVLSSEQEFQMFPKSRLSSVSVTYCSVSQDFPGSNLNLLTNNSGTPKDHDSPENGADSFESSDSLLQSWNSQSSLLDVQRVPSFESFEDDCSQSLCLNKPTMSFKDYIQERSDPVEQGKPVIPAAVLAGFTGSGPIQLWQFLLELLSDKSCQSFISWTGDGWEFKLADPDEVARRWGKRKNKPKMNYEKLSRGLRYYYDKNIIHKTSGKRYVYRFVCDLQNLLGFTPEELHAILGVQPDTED
Method in brief: as §1

SPDEF = biological target: T4, SPDEF (Homo sapiens, UniProt O95238 1-335)
T4 sequence: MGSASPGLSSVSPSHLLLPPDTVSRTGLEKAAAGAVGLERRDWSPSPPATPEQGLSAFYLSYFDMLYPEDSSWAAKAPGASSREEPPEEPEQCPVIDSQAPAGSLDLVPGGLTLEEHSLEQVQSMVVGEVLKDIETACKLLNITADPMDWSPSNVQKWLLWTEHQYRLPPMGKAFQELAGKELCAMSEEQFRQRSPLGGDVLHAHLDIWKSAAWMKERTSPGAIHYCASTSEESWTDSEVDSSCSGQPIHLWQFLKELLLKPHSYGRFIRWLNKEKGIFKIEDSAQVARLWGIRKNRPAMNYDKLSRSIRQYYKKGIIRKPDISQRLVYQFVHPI
Method in brief: as §1

ETV7 = biological target: T5, ETV7 (Homo sapiens, UniProt Q9Y603 1-341)
T5 sequence: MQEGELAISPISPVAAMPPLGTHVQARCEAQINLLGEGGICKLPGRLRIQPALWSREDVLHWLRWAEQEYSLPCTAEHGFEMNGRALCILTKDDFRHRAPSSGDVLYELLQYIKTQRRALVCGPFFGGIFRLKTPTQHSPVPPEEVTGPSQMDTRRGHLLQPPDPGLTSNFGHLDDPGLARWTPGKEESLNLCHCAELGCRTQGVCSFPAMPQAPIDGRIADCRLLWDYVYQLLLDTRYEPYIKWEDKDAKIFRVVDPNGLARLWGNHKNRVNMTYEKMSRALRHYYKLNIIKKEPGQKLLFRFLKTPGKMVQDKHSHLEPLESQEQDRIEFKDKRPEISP
Method in brief: as §1

ELF5 = biological target: T6, ELF5 (Homo sapiens, UniProt Q9UKW6-2 1-255)
T6 sequence: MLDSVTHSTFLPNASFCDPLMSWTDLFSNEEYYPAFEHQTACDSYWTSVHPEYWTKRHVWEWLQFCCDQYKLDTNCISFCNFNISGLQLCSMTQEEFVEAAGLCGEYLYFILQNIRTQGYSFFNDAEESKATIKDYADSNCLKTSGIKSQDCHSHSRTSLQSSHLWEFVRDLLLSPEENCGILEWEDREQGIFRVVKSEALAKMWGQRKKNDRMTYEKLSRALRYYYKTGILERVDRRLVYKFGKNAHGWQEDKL
Method in brief: as §1

ETV3 = biological target: T7, ETV3 (Homo sapiens, UniProt P41162-2 1-143)
T7 sequence: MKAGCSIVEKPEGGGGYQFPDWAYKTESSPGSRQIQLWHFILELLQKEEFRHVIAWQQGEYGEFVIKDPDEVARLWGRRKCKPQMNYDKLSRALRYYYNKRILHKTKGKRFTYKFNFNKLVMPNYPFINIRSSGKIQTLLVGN
Method in brief: as §1

ETV6 = ETV6 (Homo sapiens, UniProt P41212 1-452)
Method in brief: as §1

ETV6, sequence (P41212 whole entry): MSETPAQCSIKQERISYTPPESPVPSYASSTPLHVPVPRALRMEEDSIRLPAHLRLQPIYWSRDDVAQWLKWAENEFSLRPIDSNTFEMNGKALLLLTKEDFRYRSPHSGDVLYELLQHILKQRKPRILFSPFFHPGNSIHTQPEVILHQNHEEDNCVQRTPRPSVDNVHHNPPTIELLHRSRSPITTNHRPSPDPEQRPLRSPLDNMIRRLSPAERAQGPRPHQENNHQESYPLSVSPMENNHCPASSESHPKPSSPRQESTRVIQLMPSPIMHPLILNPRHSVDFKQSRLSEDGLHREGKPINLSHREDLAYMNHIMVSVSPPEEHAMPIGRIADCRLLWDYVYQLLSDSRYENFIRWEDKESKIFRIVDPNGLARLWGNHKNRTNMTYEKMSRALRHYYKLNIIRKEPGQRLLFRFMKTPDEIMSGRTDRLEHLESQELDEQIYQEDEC

Sequence | binding signal (ERF) | binding signal (ETV3L) | binding signal (ETS2) | binding signal (SPDEF) | binding signal (ETV7) | binding signal (ELF5) | binding signal (ETV3) | binding signal (ETV6)
TCTGCG | 1.07 fold enrichment (6-mer frequency, TF over GST control) | 1.23 fold enrichment (6-mer frequency, TF over GST control) | 1.17 fold enrichment (6-mer frequency, TF over GST control) | 1.21 fold enrichment (6-mer frequency, TF over GST control) | 1.09 fold enrichment (6-mer frequency, TF over GST control) | 1.15 fold enrichment (6-mer frequency, TF over GST control) | 1.16 fold enrichment (6-mer frequency, TF over GST control) | 1.14 fold enrichment (6-mer frequency, TF over GST control)
TATTTA | 1.65 fold enrichment (6-mer frequency, TF over GST control) | 1.44 fold enrichment (6-mer frequency, TF over GST control) | 1.55 fold enrichment (6-mer frequency, TF over GST control) | 1.47 fold enrichment (6-mer frequency, TF over GST control) | 1.45 fold enrichment (6-mer frequency, TF over GST control) | 1.37 fold enrichment (6-mer frequency, TF over GST control) | 1.41 fold enrichment (6-mer frequency, TF over GST control) | 1.43 fold enrichment (6-mer frequency, TF over GST control)
GCTAGC | 1.2 fold enrichment (6-mer frequency, TF over GST control) | 1.35 fold enrichment (6-mer frequency, TF over GST control) | 1.2 fold enrichment (6-mer frequency, TF over GST control) | 1.13 fold enrichment (6-mer frequency, TF over GST control) | 1.24 fold enrichment (6-mer frequency, TF over GST control) | 1.15 fold enrichment (6-mer frequency, TF over GST control) | 1.16 fold enrichment (6-mer frequency, TF over GST control) | 1.09 fold enrichment (6-mer frequency, TF over GST control)
TGACTT | 1.45 fold enrichment (6-mer frequency, TF over GST control) | 1.4 fold enrichment (6-mer frequency, TF over GST control) | 1.53 fold enrichment (6-mer frequency, TF over GST control) | 1.24 fold enrichment (6-mer frequency, TF over GST control) | 1.48 fold enrichment (6-mer frequency, TF over GST control) | 1.56 fold enrichment (6-mer frequency, TF over GST control) | 1.46 fold enrichment (6-mer frequency, TF over GST control) | 1.39 fold enrichment (6-mer frequency, TF over GST control)
TATCCG | 2.52 fold enrichment (6-mer frequency, TF over GST control) | 2.45 fold enrichment (6-mer frequency, TF over GST control) | 2.55 fold enrichment (6-mer frequency, TF over GST control) | 3.8 fold enrichment (6-mer frequency, TF over GST control) | 2.1 fold enrichment (6-mer frequency, TF over GST control) | 3.31 fold enrichment (6-mer frequency, TF over GST control) | 2.57 fold enrichment (6-mer frequency, TF over GST control) | 2.38 fold enrichment (6-mer frequency, TF over GST control)
TATGGA | 1.16 fold enrichment (6-mer frequency, TF over GST control) | 1.13 fold enrichment (6-mer frequency, TF over GST control) | 1.12 fold enrichment (6-mer frequency, TF over GST control) | 1.18 fold enrichment (6-mer frequency, TF over GST control) | 1.26 fold enrichment (6-mer frequency, TF over GST control) | 1.08 fold enrichment (6-mer frequency, TF over GST control) | 1.22 fold enrichment (6-mer frequency, TF over GST control) | 1.05 fold enrichment (6-mer frequency, TF over GST control)
CCTTCC | 2.26 fold enrichment (6-mer frequency, TF over GST control) | 2.48 fold enrichment (6-mer frequency, TF over GST control) | 2.41 fold enrichment (6-mer frequency, TF over GST control) | 2.44 fold enrichment (6-mer frequency, TF over GST control) | 2.45 fold enrichment (6-mer frequency, TF over GST control) | 3.65 fold enrichment (6-mer frequency, TF over GST control) | 2.88 fold enrichment (6-mer frequency, TF over GST control) | 2.74 fold enrichment (6-mer frequency, TF over GST control)
AGAATT | 1.17 fold enrichment (6-mer frequency, TF over GST control) | 1.17 fold enrichment (6-mer frequency, TF over GST control) | 1.14 fold enrichment (6-mer frequency, TF over GST control) | 1.05 fold enrichment (6-mer frequency, TF over GST control) | 1.13 fold enrichment (6-mer frequency, TF over GST control) | 1.1 fold enrichment (6-mer frequency, TF over GST control) | 1.09 fold enrichment (6-mer frequency, TF over GST control) | 1.2 fold enrichment (6-mer frequency, TF over GST control)
AATACT | 1.19 fold enrichment (6-mer frequency, TF over GST control) | 1.24 fold enrichment (6-mer frequency, TF over GST control) | 1.23 fold enrichment (6-mer frequency, TF over GST control) | 1.15 fold enrichment (6-mer frequency, TF over GST control) | 1.31 fold enrichment (6-mer frequency, TF over GST control) | 1.37 fold enrichment (6-mer frequency, TF over GST control) | 1.28 fold enrichment (6-mer frequency, TF over GST control) | 1.4 fold enrichment (6-mer frequency, TF over GST control)
